Source: PubChem BioAssay
NOMO-1 viab: STK33 inhibitor candidate reducing NOMO-1 cell viability | NOMO-1 AML viability, CellTiter-Glo luminescence, 72 h | inhibition, % (concentration not given with the values) | 37,000 tested, 7.5% active; in the data active means inhibition above about 80%; inconclusive means no clear call, values can overlap the other calls
PD-1 reverse act: reversal of PD-1 mediated T-cell inhibition. AID 2316. activation, % (test concentration not listed). 29,000 tested, under 10 active. primary human CD4 T cells, PD-L1 beads, CellTiter-Glo 96 h; call rule not given here
STK33 inh: inhibitors of human STK33 kinase; 27,000 tested, 0.44% active; ADP-Glo luminescence, MBP substrate; Q9BYT3; inhibition, % at 12.5 µM; AID 2322; in the data active means inhibition above about 20%; inconclusive means no clear call, values can overlap the other calls
Target sequence (Q9BYT3 whole entry, looked up): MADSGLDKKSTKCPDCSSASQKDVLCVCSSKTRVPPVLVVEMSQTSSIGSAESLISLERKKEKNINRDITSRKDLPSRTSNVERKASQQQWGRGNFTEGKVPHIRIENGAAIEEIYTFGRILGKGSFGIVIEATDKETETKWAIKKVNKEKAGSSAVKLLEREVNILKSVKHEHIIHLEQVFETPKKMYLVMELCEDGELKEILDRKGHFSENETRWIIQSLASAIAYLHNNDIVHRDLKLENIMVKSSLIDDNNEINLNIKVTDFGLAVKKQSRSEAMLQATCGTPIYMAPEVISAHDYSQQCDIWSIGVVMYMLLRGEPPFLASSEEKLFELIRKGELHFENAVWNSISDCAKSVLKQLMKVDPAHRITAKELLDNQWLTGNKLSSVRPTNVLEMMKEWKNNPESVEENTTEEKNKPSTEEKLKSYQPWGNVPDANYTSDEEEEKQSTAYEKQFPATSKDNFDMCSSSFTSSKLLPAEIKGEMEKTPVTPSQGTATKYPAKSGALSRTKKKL
Of the large screens only hits and unclear results are named; the others gave an inactive call. The sample as a whole holds a higher share of hits than the screen did.

COc1ccc(Cl)cc1Nc1nc(N)nc(-c2oc3ccccc3c2C)n1	none
C[C@H](CO)N1C[C@H](C)[C@H](CN(C)S(=O)(=O)c2ccc(F)cc2)Oc2ccc(NC(=O)CCC(F)(F)F)cc2C1=O	none
C=C1C(C2(C)C=CC(=O)C(C)(C)C2CC(=O)OC)CC[C@@]2(C)[C@H](c3ccoc3)OC(=O)C3OC132 (stereo not given in full)	NOMO-1 viab 110.4 (no result: PD-1 reverse act)
C[C@H](CO)N1C[C@H](C)[C@H](CN(C)CC2CC2)Oc2ccc(NC(=O)CCCCCC(=O)Nc3ccccc3N)cc2CC1=O	NOMO-1 viab 140 (no result: STK33 inh)
COc1ccc(S(=O)(=O)N(CC(N)=O)C2CCCCC2)cc1OC	none
C[C@@H]1CN([C@H](C)CO)C(=O)Cc2cc(NC(=O)CCCCCC(=O)Nc3ccccc3N)ccc2O[C@@H]1CN(C)C	none (no result: STK33 inh)
C[C@@H]1CCCCO[C@H](CN(C)Cc2ccncc2)[C@@H](C)CN([C@H](C)CO)C(=O)c2cc(NC(=O)Nc3ccc(C(F)(F)F)cc3)ccc2O1	NOMO-1 viab inconclusive (no result: PD-1 reverse act)
Cc1ccc(S(=O)(=O)Nc2ccc3c(c2)C(=O)N([C@@H](C)CO)C[C@H](C)[C@@H](CN(C)Cc2ccc(Oc4ccccc4)cc2)O3)cc1	NOMO-1 viab 106
CC(=O)NC(=O)NCc1ccccc1	none (no result: STK33 inh)
C[C@H](CO)N1C[C@H](C)[C@H](CN(C)Cc2ccc(Cl)c(Cl)c2)Oc2ccc(NS(=O)(=O)c3ccccc3)cc2CC1=O	none
N#CSCC(=O)C12CC3CC(CC(C3)C1)C2	NOMO-1 viab 112.8 (no result: STK33 inh)
COc1c(NC(=O)N2CC(C)OC(C)C2)csc1Cl (stereo not given)	none (no result: STK33 inh)
C[C@H]1CN([C@@H](C)CO)C(=O)c2cc(NC(=O)NC3CCCCC3)ccc2O[C@@H]1CN(C)Cc1ccc(-c2ccccc2)cc1	none
COC(=O)c1cc(NC(=O)CSc2nnc(C)s2)ccc1Cl	none
C[C@H]1CN([C@@H](C)CO)C(=O)Cc2cc(NC(=O)Nc3ccccc3)ccc2O[C@H]1CN(C)C(=O)NC1CCCCC1	none
Cc1cc(=S)nc(-c2ccccn2)[nH]1	NOMO-1 viab 112 (no result: STK33 inh)
C[C@@H]1CN([C@H](C)CO)C(=O)Cc2cc(NC(=O)CCCCCC(=O)Nc3ccccc3N)ccc2O[C@H]1CN(C)Cc1ccc(Cl)c(Cl)c1	NOMO-1 viab 108.1 (no result: STK33 inh)
C=CC[C@@]1(C(=O)OC)N=C(c2ccc(OCCCO)cc2)O[C@@H]1c1ccccc1	none (no result: NOMO-1 viab, PD-1 reverse act)
Cc1ccc(S(=O)(=O)N(C)C[C@@H]2Oc3ccc(NS(=O)(=O)c4ccc(F)cc4)cc3CC(=O)N([C@H](C)CO)C[C@H]2C)cc1	none (no result: STK33 inh)
COc1cccc(NC(=O)CSc2nnc(-c3cccc(OC)c3)n2-c2ccc(Cl)cc2)c1	none
C[C@H](CO)N1C[C@H](C)[C@H](CN(C)Cc2ccc(C(F)(F)F)cc2)Oc2c(NC(=O)Nc3ccc(C(F)(F)F)cc3)cccc2C1=O	NOMO-1 viab 110 (no result: STK33 inh)
C[C@@H]1CN([C@H](C)CO)C(=O)Cc2cc(NS(C)(=O)=O)ccc2O[C@@H]1CN(C)C(=O)NC1CCCCC1	none
COC(=O)CNC(=O)c1cc(-c2ccccn2)nc2ccc(Cl)cc12	none (no result: PD-1 reverse act)
COc1ccc(S(=O)(=O)Nc2ccc3c(c2)C(=O)N([C@H](C)CO)C[C@H](C)[C@H](CN(C)Cc2ccc(Oc4ccccc4)cc2)O3)cc1	none (no result: STK33 inh)
COc1ccc(S(=O)(=O)N(C)C[C@@H]2Oc3ccc(NC(=O)Nc4ccc5c(c4)OCO5)cc3CC(=O)N([C@H](C)CO)C[C@H]2C)cc1	none (no result: PD-1 reverse act, STK33 inh)
Cc1ccc(S(=O)(=O)N(C)CC(=O)Nc2ccccc2Br)cc1	none
C[C@H]1CN([C@@H](C)CO)C(=O)c2cc(NC(=O)Nc3ccc(C(F)(F)F)cc3)ccc2O[C@@H]1CN(C)S(C)(=O)=O	none (no result: STK33 inh)
CCn1c(SCC(=O)Nc2ccc(C)c(F)c2)nnc1-c1cccc(Cl)c1	none
Cc1ccc(S(=O)(=O)Nc2ccc3c(c2)C(=O)N([C@@H](C)CO)C[C@@H](C)[C@H](CN(C)S(=O)(=O)c2ccc(C)cc2)O3)cc1	none
COC(=O)Cc1c(CCC(=O)O)oc2cc(C)cc(O)c2c1=O	none (no result: NOMO-1 viab, PD-1 reverse act)
N#Cc1cc2c(OCC(O)CN3CCN(C(c4ccccc4)c4ccccc4)CC3)cccc2[nH]1 (stereo not given)	NOMO-1 viab 116.2 (no result: PD-1 reverse act)
C[C@H](CO)N1C[C@H](C)[C@H](CN(C)Cc2ccc(Oc3ccccc3)cc2)Oc2c(NS(=O)(=O)c3ccc(F)cc3)cccc2C1=O	NOMO-1 viab 84 (no result: STK33 inh)
CNC[C@@H]1Oc2c(NC(=O)C3CC3)cccc2C(=O)N([C@H](C)CO)C[C@H]1C	none (no result: STK33 inh)
COc1cc(/C=C/C(=O)CC(=O)/C=C/c2ccc(O)c(OC)c2)ccc1O	NOMO-1 viab 107, STK33 inh 117 (no result: PD-1 reverse act)
CC(C)CC1NC(=O)C(CC(C)C)N(O[C@@H]2O[C@H](COC(=O)CCC(=O)O)[C@@H](O)[C@H](O)[C@H]2O)C1=O (stereo not given in full)	NOMO-1 viab 119
Cc1ccc(S(=O)(=O)Nc2cccc3c2O[C@@H](CN(C)C)[C@@H](C)CN([C@H](C)CO)C3=O)cc1	none (no result: PD-1 reverse act, STK33 inh)
Cc1ccc(Nc2cc(=O)[nH]n2C)cc1Cl	none (no result: STK33 inh)
C[C@@H]1CN([C@@H](C)CO)C(=O)c2cccc(NS(C)(=O)=O)c2O[C@H]1CN(C)Cc1ccc(C(=O)Nc2ccccc2N)cc1	none (no result: STK33 inh)
Cc1oc2c(c1C(=O)NCc1ccccc1)C(=O)c1ccccc1C2=O	NOMO-1 viab 139.9 (no result: STK33 inh)
Cc1ccc(S(=O)(=O)N(C)C[C@@H]2Oc3ccc(NC(=O)Nc4ccc(C(F)(F)F)cc4)cc3CC(=O)N([C@@H](C)CO)C[C@@H]2C)cc1	NOMO-1 viab 115.3
C[C@@H]1CN([C@H](C)CO)C(=O)c2cccc(NC(=O)Nc3ccc4c(c3)OCO4)c2O[C@H]1CN(C)Cc1ccc(Cl)c(Cl)c1	NOMO-1 viab 87 (no result: STK33 inh)
C[C@H]1CN([C@@H](C)CO)C(=O)c2cc(NC(=O)CCCCCC(=O)Nc3ccccc3N)ccc2O[C@H]1CN(C)Cc1ccc(Cl)c(Cl)c1	NOMO-1 viab 111.1 (no result: STK33 inh)
COc1ccc(S(=O)(=O)Nc2ccc3c(c2)CC(=O)N([C@@H](C)CO)C[C@H](C)[C@H](CN(C)Cc2ccc(-c4ccccc4)cc2)O3)cc1	NOMO-1 viab 89.8
CS(=O)(=O)N(CC(=O)Nc1ccccc1C(F)(F)F)c1ccc(Cl)c(C(F)(F)F)c1	none
C[C@@H]1CN([C@@H](C)CO)C(=O)Cc2cc(NC(=O)Nc3ccc(F)cc3)ccc2O[C@@H]1CN(C)Cc1ccc(C(=O)O)cc1	none
COC(=O)c1ccccc1NC(=O)CN(c1ccc(I)cc1)S(C)(=O)=O	none
Cc1ccc(S(=O)(=O)NC2(C(F)(F)F)C(=O)N(Cc3ccco3)C3=C2C(=O)CC(C)(C)C3)cc1 (stereo not given)	none (no result: PD-1 reverse act)
C[C@@H]1CN([C@@H](C)CO)C(=O)c2cc(NC(=O)Cn3cnnn3)ccc2O[C@H]1CN(C)S(=O)(=O)c1ccc(Cl)cc1	none (no result: STK33 inh)
COC(=O)COc1cccc(NC(=O)c2ccc(Cl)cc2)c1	NOMO-1 viab 114 (no result: PD-1 reverse act)
O=C(/C=C/c1c[nH]c2ccccc12)N1CCCCC1	none (no result: STK33 inh)
Cc1ccc(C)n1-c1ccc(C(=O)OCC(=O)c2ccc(Cl)cc2)cc1	NOMO-1 viab 121.4 (no result: STK33 inh)
CCOC(=O)CNC(=O)c1cc(-c2ccccn2)nc2c(C)c(Cl)ccc12	NOMO-1 viab 97 (no result: PD-1 reverse act)
C=CCn1c(=S)sc2c(Sc3nnc(-c4ccco4)o3)ncnc21	NOMO-1 viab 115.5 (no result: STK33 inh)
C[C@H](CO)N1C[C@H](C)[C@@H](CN(C)Cc2ccc3c(c2)OCO3)Oc2ccc(NC(=O)Nc3ccc4c(c3)OCO4)cc2C1=O	none (no result: STK33 inh)
C[C@@H]1CN([C@H](C)CO)C(=O)Cc2cc(NS(=O)(=O)c3ccc(F)cc3)ccc2O[C@@H]1CN(C)Cc1ccc(Oc2ccccc2)cc1	NOMO-1 viab 114.7
